Measurements from paper PMC7819943, “Rice protein-binding microarrays: a tool to detect cis-acting elements near promoter regions in rice”.
The full ranking holds about 39,000 sequences; the median of “fluorescence intensity (a.u.)” is about 4,300, and the highest 2% start at about 39,000. The entries come from a sample that favours the highest values as a whole.

Each sequence was assayed against T1, OsSMF1 (Oryza sativa, UniProt Q6ZLB0 1-436) (assay: protein-binding microarray (RPBM); PBS, 2% BSA, 51.3 ng/ul salmon testes DNA, 50 uM zinc acetate, 200 nM TF, 25 C, 1 h; high values mean tight binding). Details: protein: recombinant; tags: N-terminal polyhistidine and DsRed monomer fusion (pET32a); chain copies: 2; label: CyDye5-dUTP incorporated in the synthesized complementary strand; 3' TTTTT single-stranded linker to array surface; dsDNA, one strand shown.
T1 sequence: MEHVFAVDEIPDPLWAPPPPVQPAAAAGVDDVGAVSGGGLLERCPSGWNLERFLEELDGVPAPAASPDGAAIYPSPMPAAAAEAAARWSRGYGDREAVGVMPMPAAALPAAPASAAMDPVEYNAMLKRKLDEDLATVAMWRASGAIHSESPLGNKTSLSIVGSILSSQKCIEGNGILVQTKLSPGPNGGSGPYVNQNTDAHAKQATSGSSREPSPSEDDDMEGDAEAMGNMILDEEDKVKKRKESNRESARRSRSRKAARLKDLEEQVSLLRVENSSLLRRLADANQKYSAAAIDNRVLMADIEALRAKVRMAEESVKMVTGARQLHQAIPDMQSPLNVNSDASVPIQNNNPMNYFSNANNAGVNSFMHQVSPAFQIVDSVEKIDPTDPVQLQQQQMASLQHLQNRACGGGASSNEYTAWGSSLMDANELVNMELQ
How it was run: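 For the binding signal, per-feature fluorescence intensity was read in arbitrary units on an Axon 4000B scanner. Before scanning, a 2% BSA-blocked custom Agilent array made double-stranded with Cy5-dUTP was washed after 1 h at 25 °C with 200 nM protein and 50 µM zinc acetate. The proteins were Ni–NTA-purified transcription factors with N-terminal polyhistidine and DsRed fusions, expressed in E. coli BL21-CodonPlus.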
“TTATTTTGGAACTGGACCTATCTAATTTCTCCTAGTCAGACGGAGTCACCTAGTGCAG” was tested, and the binding signal was 3780 fluorescence intensity (a.u.). In the case of “CCCAGCCCACAAAGGAAGCGAGATCACAATTTCTGGGCCGCGGAGTCACCTAGTGCAG”, the binding signal is reported as 3400 fluorescence intensity (a.u.). “GACAGTAGCAGCAGTGGACACGTCGATTTCGCAATTCGTGCGGAGTCACCTAGTGCAG” was tested, and the binding signal was 5760 fluorescence intensity (a.u.). In the case of “GTAGGCGCCACGTGGCGCCACGTCAGCAAAACCGCCTCCTCGGAGTCACCTAGTGCAG”, the binding signal is reported as 24000 fluorescence intensity (a.u.). “TCCCTTGGCAGTATAGGTGGGTGGTTTTGCTTACGTGGCACGGAGTCACCTAGTGCAG” was tested, and the binding signal was 40000 fluorescence intensity (a.u.). “TTGGCCGGTAACGCGTCATGACTCATGAGCTACTGGACTTCGGAGTCACCTAGTGCAG” was tested, and the binding signal was 9990 fluorescence intensity (a.u.). “GCTCGCCTTTTATCGCAGCCAAAGCCATGAAATTTCCCCACGGAGTCACCTAGTGCAG” was tested, and the binding signal was 27500 fluorescence intensity (a.u.). For “AATGGACCACCGTTAGTCCACCAGTCAGCCAACCAATGGCCGGAGTCACCTAGTGCAG”, the binding signal was 3360 fluorescence intensity (a.u.). For “GAAGGCGGCGCGGAAGTCGGCGCCGGCGACCGGCGGCGTGCGGAGTCACCTAGTGCAG”, the binding signal was 9120 fluorescence intensity (a.u.). In the case of “AGCCTCTTCCATCTCGAGCCAGCTCATATTGATTATCCAACGGAGTCACCTAGTGCAG”, the binding signal is reported as 4850 fluorescence intensity (a.u.). For “TTCAAGTCCAACCTCGGCCACATGCTCCGCCTCCGCCTCGCGGAGTCACCTAGTGCAG”, the binding signal was 3780 fluorescence intensity (a.u.). For “CGATCGATCGATTGTGAGCACCGAACTCCCTTAATTAGGACGGAGTCACCTAGTGCAG”, the binding signal was 3390 fluorescence intensity (a.u.). In the case of “CCAAAATGAGTTGAAATGAATTTTGTATGCATTTTATAAACGGAGTCACCTAGTGCAG”, the binding signal is reported as 6000 fluorescence intensity (a.u.). “GTTCAATTCCTGCTGGATGCACGTGAACCGGAACGTTCCACGGAGTCACCTAGTGCAG” was tested, and the binding signal was 52000 fluorescence intensity (a.u.). “ACCGACGCGGACAGCCACAGTCCAGTCACACACCACACCACGGAGTCACCTAGTGCAG” was tested, and the binding signal was 5320 fluorescence intensity (a.u.). With “GGAGGAGGAGGAGGAGGGAGATGGTGGCGAGCTGACTTGGCGGAGTCACCTAGTGCAG” the binding signal was 4090 fluorescence intensity (a.u.). With “GGCCGGAGGGCGGCCTCGGTGGCGTGGAGTTGGCAGCGGGCGGAGTCACCTAGTGCAG” the binding signal was 3770 fluorescence intensity (a.u.). In the case of “CAAGCAATGCAAGGCAAGAGGTAATTGGCCGTGGAATCCACGGAGTCACCTAGTGCAG”, the binding signal is reported as 4720 fluorescence intensity (a.u.). For “CATCGCCGCGCGTGCACCAGAGGACCAGACCGACCGGCGTCGGAGTCACCTAGTGCAG”, the binding signal was 50200 fluorescence intensity (a.u.). For “ATCCCATCGCGCCACGCGAGCTCGATCGATCGAGGTGTGTCGGAGTCACCTAGTGCAG”, the binding signal was 3490 fluorescence intensity (a.u.). For “ATAAAGACCTAGTCAATGGAGTGCCACGTAGGCACCACGTCGGAGTCACCTAGTGCAG”, the binding signal was 39000 fluorescence intensity (a.u.). In the case of “TTATTGGTGGATGCCTCTGAGTCGGATGTGGGTCGTACAACGGAGTCACCTAGTGCAG”, the binding signal is reported as 3660 fluorescence intensity (a.u.). With “CGTCAGCCTGCAATCGCTTTCTGGGCCCAATAGTACGGGCCGGAGTCACCTAGTGCAG” the binding signal was 8490 fluorescence intensity (a.u.). In the case of “AGAGCTGAGCCTTATGTGTGGTCTGTCTGTGCCTAGTCGACGGAGTCACCTAGTGCAG”, the binding signal is reported as 48400 fluorescence intensity (a.u.). For “TCCGTTGAGATCAGCACTTTCTAGCAGCTGTACAAGAGACCGGAGTCACCTAGTGCAG”, the binding signal was 3740 fluorescence intensity (a.u.). In the case of “AACTATAGATCCAAGTGAGGAAGCTATATTCCCAAATTTTCGGAGTCACCTAGTGCAG”, the binding signal is reported as 46000 fluorescence intensity (a.u.). With “GGATTGACGGGGACGCGGTGGTGGCGCCAACGGATGGACGCGGAGTCACCTAGTGCAG” the binding signal was 6220 fluorescence intensity (a.u.). For “TTGCCACGTAATCGCTACGTCAATGCCACGTGGGACGGAGCGGAGTCACCTAGTGCAG”, the binding signal was 43800 fluorescence intensity (a.u.). “GCAGTAGACACGACGTACTTGTCAATGGTGAGGCATTTATCGGAGTCACCTAGTGCAG” was tested, and the binding signal was 3350 fluorescence intensity (a.u.). “AGCTCAGCTCTCTCTGCTCTGCTCTTTGCTCGATAACGACCGGAGTCACCTAGTGCAG” was tested, and the binding signal was 33600 fluorescence intensity (a.u.). For “TTTATCAAAGCGTCATATATCAATGACCAGAGGTACAACACGGAGTCACCTAGTGCAG”, the binding signal was 3940 fluorescence intensity (a.u.). In the case of “TCCTGTCCTTCTTTCTCTTCAAGTCCTTCCTCTTCACTCCCGGAGTCACCTAGTGCAG”, the binding signal is reported as 65500 fluorescence intensity (a.u.). With “ATAACAGCGGGCCTTACGTGTACATGATAGTATATAGTACCGGAGTCACCTAGTGCAG” the binding signal was 7000 fluorescence intensity (a.u.). In the case of “GACCCAAATGTCATAGAGACACGACGGTTCACATGTCATACGGAGTCACCTAGTGCAG”, the binding signal is reported as 3900 fluorescence intensity (a.u.). With “TACCACTATCGGAAGTTTTGGTTGTGACGTCCACAATTCCCGGAGTCACCTAGTGCAG” the binding signal was 3760 fluorescence intensity (a.u.). In the case of “TCTAAGACTGAACTTTCCTGTATACATATATTTTGAAAAGCGGAGTCACCTAGTGCAG”, the binding signal is reported as 24600 fluorescence intensity (a.u.). In the case of “GGAGTATCCATGCCAGCTAAGCGAGTTGTACAAGGCAAGCCGGAGTCACCTAGTGCAG”, the binding signal is reported as 5690 fluorescence intensity (a.u.). In the case of “TCACCCTGTCCTCGTCACGTCCCATTTTACATCCACCACCCGGAGTCACCTAGTGCAG”, the binding signal is reported as 6570 fluorescence intensity (a.u.). With “GCAGCCATTTACGCTTTCCACGTCAGTGCATGATGGAGTACGGAGTCACCTAGTGCAG” the binding signal was 16800 fluorescence intensity (a.u.). In the case of “GCCCTGTTCCCTGCAGAGAATCATTATATACTCCCTCCAACGGAGTCACCTAGTGCAG”, the binding signal is reported as 48100 fluorescence intensity (a.u.). With “CGTCCACGTCCATCTCCGCCGCTGACAGCACCAGCTCTTCCGGAGTCACCTAGTGCAG” the binding signal was 5020 fluorescence intensity (a.u.). With “TTTTCAATTGTACATTGAGTCATTGACAATGCACAATTTACGGAGTCACCTAGTGCAG” the binding signal was 3680 fluorescence intensity (a.u.).
